# Data published in PubChem BioAssay AID2156 (Johns Hopkins Ion Channel Center, 2009).
# The whole screen tested about 310,000 compounds, of which about 3,400 (1.1%) were called active.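 Rule for the calls: active = fluorescence ratio B-score at most minus 3 library SDs, with starting brightness B-score within 2 library SDs (cut at about -5.5 in these data); inactive = the rest, inconclusive results apart.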 The entries come from a sample that favours actives as a whole.
# Target: Potassium voltage-gated channel subfamily KQT member 2 (Rattus norvegicus) (UniProt O88943)
# Sequence (O88943 whole entry, looked up): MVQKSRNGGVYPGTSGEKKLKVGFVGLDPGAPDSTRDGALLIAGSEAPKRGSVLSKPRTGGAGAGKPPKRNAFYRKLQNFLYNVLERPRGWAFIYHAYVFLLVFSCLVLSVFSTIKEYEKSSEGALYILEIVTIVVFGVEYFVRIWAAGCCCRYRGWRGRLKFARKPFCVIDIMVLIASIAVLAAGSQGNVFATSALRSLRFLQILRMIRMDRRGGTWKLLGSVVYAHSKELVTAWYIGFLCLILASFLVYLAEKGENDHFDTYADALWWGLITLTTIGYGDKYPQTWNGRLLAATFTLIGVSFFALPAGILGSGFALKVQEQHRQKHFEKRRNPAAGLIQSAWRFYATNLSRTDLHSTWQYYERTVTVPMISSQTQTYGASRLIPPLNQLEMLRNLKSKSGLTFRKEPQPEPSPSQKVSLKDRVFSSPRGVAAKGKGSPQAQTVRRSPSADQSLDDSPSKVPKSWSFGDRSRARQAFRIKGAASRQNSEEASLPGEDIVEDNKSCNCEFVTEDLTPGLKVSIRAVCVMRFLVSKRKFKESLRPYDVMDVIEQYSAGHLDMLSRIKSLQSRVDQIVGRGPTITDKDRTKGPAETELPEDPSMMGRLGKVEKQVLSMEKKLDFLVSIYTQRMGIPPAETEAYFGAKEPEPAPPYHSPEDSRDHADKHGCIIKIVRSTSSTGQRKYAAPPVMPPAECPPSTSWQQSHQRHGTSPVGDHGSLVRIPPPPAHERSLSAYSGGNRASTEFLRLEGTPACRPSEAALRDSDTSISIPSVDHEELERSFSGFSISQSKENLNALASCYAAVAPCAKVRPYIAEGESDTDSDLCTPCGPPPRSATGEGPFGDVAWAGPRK
# Assay: KCNQ2 channel blockers in CHO-K1 cells – cell-based, FluxOR thallium flux, B-score, primary screen (AID 2156)
# Conditions: 20 min, at 10 µM; hits give low values
row,Structure (SMILES),B-score
1,Cc1ccc(NC(=O)CN(C)C(=O)Cn2nnc(-c3ccccc3)n2)cc1,inactive
2,CC(OC(=O)CCCOc1ccccc1)C(=O)Nc1ccc(Cl)cn1 (configuration not stated),inactive
3,Cc1ccc(S(=O)(=O)N2CCOCC2)cc1C(=O)NCc1ccc(F)cc1,inactive
4,O=C(CCN1CCc2ccccc2C(O)(c2ccccc2)C1)c1ccc2c(c1)OCCO2 (configuration not stated),-6.97 (active)
5,O=C(Nc1cc(Cl)ccc1N1CCOCC1)c1ccc(N2CCCC2=O)cc1,inactive
6,O=C(COc1coc(CN2CCN(c3ccccc3)CC2)cc1=O)N1CCc2ccccc21,inactive
7,CCOc1ccc(S(=O)(=O)Nc2cccc(C(=O)NCC3(N4CCCCC4)CCCCC3)c2)cc1,-0.94 (inactive)
8,CCOC(=O)CSc1nnc(-c2ccco2)n1C,inactive
9,Cc1cc(C)c2[nH]c(=O)c(C(c3nnnn3Cc3ccc4c(c3)OCO4)N3CCCC3)cc2c1 (configuration not stated),-6.38 (active)
10,Cn1c(-c2ccc(F)cc2)cnc1SCC(=O)NNC(=O)Cc1ccccc1,inactive
11,CCOC(=O)c1c(NC(=O)Cn2nc(C(F)(F)F)cc2C)sc2c1CCC2,-0.09 (inactive)
12,O=C(c1cc(-c2ccc(Cl)s2)nc2ccccc12)N1CCOCC1,-6 (active)
13,CC(Oc1ccc(F)cc1)C(=O)Nc1ccccc1C(=O)NC1CC1 (configuration not stated),-1.68 (inactive)
14,O=C(CN1CCC(O)(c2ccccc2)CC1)Nc1ccc2c(c1)OCCO2,inactive
15,COc1ccccc1NC(=O)C(C)OC(=O)CC1CCCC1 (configuration not stated),-1 (inactive)
16,c1cnc(N2CCN(c3ccc4ccccc4n3)CC2)nc1,-0.22 (inactive)
17,Cc1nc2ccccc2c(-c2ccccc2)c1C(=O)c1ccccc1,-9.15 (active)
18,CC(NC(=S)NNS(=O)(=O)c1ccc(C(C)(C)C)cc1)c1ccccc1 (configuration not stated),-10.4 (active)
19,Cc1ccc(-c2nnc(C)c(N3CC(C)OC(C)C3)n2)cc1 (configuration not stated),-0.19 (inactive)
20,Cc1cccc(-c2nc(Nc3ccc(O)cc3)c3ccccc3n2)c1,-3.05 (inactive)
21,Cc1cc(C(=O)Nc2ccccc2N2CCOCC2)c2ccccc2n1,-6.19 (active)
22,COc1ccc(S(=O)(=O)NCCCc2ccccc2)cc1,inactive
23,CSc1ccc(/C=C2\NC(=O)NC2=O)cc1,inactive
24,COC(=O)c1ccc(N2CCOCC2)c(NC(=O)c2ccc3c(c2)OCCO3)c1,inactive
25,O=C(NCCCO)c1cc2c([nH]c3ccccc32)c(-c2ccc(F)cc2)n1,inactive

row,Structure (SMILES),B-score
1,CCN(CC)CCOc1ccc2c(c1)C(=NNC(=O)c1ccccn1)c1cc(OCCN(CC)CC)ccc1-2,-7.1 (active)
2,CC(=O)CC(CC(=O)NC1CCCCC1)c1ccccc1 (configuration not stated),inactive
3,Cc1nn(C)c(C)c1NS(=O)(=O)c1ccc(OC(F)(F)F)cc1,inactive
4,COc1ccc(NC(=O)CN(C)C(=O)/C=C/c2cn(Cc3ccccc3)nc2-c2cccnc2)cc1,-0.04 (inactive)
5,COc1ccc(F)cc1S(=O)(=O)NCC(c1ccc2c(c1)OCO2)N1CCN(C)CC1 (configuration not stated),-0.58 (inactive)
6,CC(C)n1c(NCc2c[nH]c3ccccc23)nc2ccccc21,-8.14 (active)
7,CCC(CC)c1nnc(NC(=O)C2=COCCO2)s1,-0.29 (inactive)
8,Cc1ccc(-c2cnc(NC(=O)CCC(=O)N(C)Cc3ccccc3)n2C)cc1,-7.93 (active)
9,CCOC(=O)C1CCN(C(=O)Nc2ccc(C)c(Cl)c2)CC1,inactive
10,O=C(N/N=C/c1cc(Br)c(O)c([N+](=O)[O-])c1)C(O)(c1ccccc1)c1ccccc1,inactive
11,CSc1nc2ccccc2c(=O)n1Cc1ccc(F)cc1,inactive
12,COCCn1c(SC(C)C(=O)NC2CC2)nnc1-c1cccc(C)c1 (configuration not stated),inactive
13,COc1ccc(C)cc1NC(=O)C(OC(=O)c1cccc(S(=O)(=O)N(C)c2ccccc2)c1)c1ccccc1 (configuration not stated),-7.07 (active)
14,CCOc1ccc(C(CC(=O)O)NC(=O)Cc2ccccc2)cc1OC (configuration not stated),-0.84 (inactive)
15,Cc1cc(Cl)c2oc(C(=O)N3CCC(O)(c4ccccc4)CC3)c(C)c2c1,-2.12 (inactive)
16,COc1ccc(OC(C)C(=O)NCCc2nc3ccccc3[nH]2)cc1 (configuration not stated),inactive
17,COC(OC)c1ccnc(SCc2ccccc2Cl)n1,-0.02 (inactive)
18,Cn1c(=O)c2c(nc(SCC(=O)Nc3ccccc3N3CCCCC3)n2C)n(C)c1=O,-0.67 (inactive)
19,O=C1Nc2cc(C(=O)N3CCC(N4CCCCC4)CC3)ccc2S/C1=C\c1ccccc1,-6.65 (active)
20,O=C(Cc1ccccc1)N1N=C(c2ccncc2)CC1(O)C(F)(F)F (configuration not stated),inactive
21,COc1ccccc1C(CNC(=O)c1cccc(NS(=O)(=O)c2ccc(Br)cc2)c1)N(C)C (configuration not stated),-0.89 (inactive)
22,CCOC(=O)C(C)Sc1nc2ccccc2c(=O)n1CC1CCCCC1 (configuration not stated),-10.1 (active)
23,O=C(CSc1nc2ccccc2o1)N1c2ccccc2Sc2ccc(Cl)cc21,-3.87 (inactive)
24,Cc1ccccc1NC(=O)NCC1CCN(Cc2cccc(Cl)c2)CC1,inactive
25,N#CCCN(C(=O)COC(=O)c1ccc(S(=O)(=O)N2CCCCCC2)cc1)c1ccccc1,inactive

row,Structure (SMILES),B-score
1,CCN(Cc1ccccc1)S(=O)(=O)c1cc2c3c(c1)CCN3C(=O)CC2,-0.41 (inactive)
2,O=C(Nc1ccccc1N1CCOCC1)c1csc2c1CCCC2,-4.47 (inactive)
3,Cc1ccc(Cl)c(OCC(=O)N(C)CC(=O)Nc2ccc(N3CCOCC3)cc2)c1,inactive
4,CCc1ccc(OCC(=O)NCC(c2ccc(Cl)cc2)N2CCCCC2)cc1 (configuration not stated),-5.91 (active)
5,Cc1ccc(N2CC(C(=O)N3CCC4(CC3)CC(=O)c3ccccc3O4)CC2=O)cc1C (configuration not stated),inactive
6,CN1/C(=c2/s/c(=C3/C(=O)N(c4ccccc4)NC3=Nc3ccccc3)n(C)c2=O)C(C)(C)c2ccccc21,-7.74 (active)
7,CCCCN(C)CCCNC(=O)c1cc(-c2cccs2)nc2ccccc12,inactive
8,Cc1cc(C)c(S(=O)(=O)N2CCCC2CNC(=O)c2ccc3c(c2)OCO3)c(C)c1 (configuration not stated),-3.59 (inactive)
9,CCCC(=O)Nc1ccc(Cl)c(NC(=O)c2ccc(Br)o2)c1,inactive
10,Cc1ccc(S(=O)(=O)N(C)C)cc1NC(=O)COC(=O)c1c(C)noc1C,-0.34 (inactive)
11,O=C(CN1CCN(C2CCCCC2)CC1)Nc1ccccc1N1CCCCC1,inactive
12,O=C(Nc1cccc(F)c1)NC1CCCc2ccccc21 (configuration not stated),-5.61 (active)
13,Cc1cccc(N2CC(C(=O)Nc3ccccc3N3CCCC3)CC2=O)c1C (configuration not stated),inactive
14,O=C(c1cc2ccccc2o1)N1CCN(c2cccc(C(F)(F)F)c2)CC1,-0.25 (inactive)
15,CC1CN(C(=O)COC(=O)c2cccc(NS(=O)(=O)c3ccccc3)c2)CC(C)O1 (configuration not stated),inactive
16,COc1ccc(CCNc2nc(-c3cccc(NC(C)=O)c3)cs2)cc1OC,-0.02 (inactive)
17,COc1ccccc1CCC(=O)NNC(=O)c1ccncc1,-1.15 (inactive)
18,Cc1cc(OCCCN2CCN(Cc3ccccc3)CC2)ccc1[N+](=O)[O-],inactive
19,COc1ccc(C(=O)CN2C(=O)NC3(CCc4ccccc43)C2=O)c(OC)c1 (configuration not stated),inactive
20,Cc1cccc(-[n+]2c(-c3cccc(Br)c3)[nH]c3nc4ccccc4nc32)c1,-6.92 (active)
21,CSc1ccc(S(=O)(=O)NCC(=O)OCC(=O)NC2(C#N)CCCCC2)cc1[N+](=O)[O-],inactive
22,COc1ccc(C(CNC(=O)c2ccc(NS(=O)(=O)c3ccc(F)c(C)c3)cc2)N(C)C)cc1 (configuration not stated),inactive
23,COc1ccccc1NC(=O)COC(=O)c1ccccc1SCC(=O)N1CCCC1,inactive
24,CCN1C(=O)[C@@H]2[C@@H](c3ccc(-c4ccc(OC)cc4)c(OC)c3)N3CCC[C@@]3(C(=O)OC)[C@@H]2C1=O,inactive
25,CSCc1cc(N2CCOCC2)nc(SCc2ccc(Cl)cc2Cl)n1,-0.52 (inactive)

row,Structure (SMILES),B-score
1,CCOC(=O)C1CCN(C(=O)Nc2cccc(OC)c2)CC1,-0.14 (inactive)
2,CCCNC(=O)c1ccc(N2CCC3(CC2)CC(c2cccc(Br)c2)=NO3)c(NC(=O)c2ccco2)c1,-0.15 (inactive)
3,Cn1c2ccccc2c2c(C(=O)N3CCN(c4ccc(F)cc4)CC3)cn(C3CCCC3)c(=O)c21,-5.96 (active)
4,Cc1ccccc1C(=O)Nc1ccccc1Sc1ccccc1,-8.36 (active)
5,Cc1ccc2c(c1)N(C(=O)CCC(=O)N1CCc3ccccc3C1)CCO2,-5.74 (active)
6,Cc1ccc(C(=O)NNC(=O)C(C)Oc2ccc3ccccc3c2)o1 (configuration not stated),inactive
7,CC12CCC(C(=O)N3CCN(c4ncccn4)CC3)(c3nc4ccccc4nc31)C2(C)C (configuration not stated),-6.6 (active)
8,CCOc1ncccc1C(=O)NNC(=O)c1cccc(S(=O)(=O)Nc2ccccc2OC)c1,inactive
9,CCCCn1c(N)c(N(CC(C)C)C(=O)c2ccc(Br)o2)c(=O)[nH]c1=O,inactive
10,O=C1[C@H]2[C@@H](c3ccc(Cl)cc3)N3C(=O)N(c4cccc(F)c4)C(=O)[C@@]3(Cc3ccccc3)[C@H]2C(=O)N1C1CCCCC1,inactive
11,COc1ccccc1NC(=O)c1cc(Cl)nc2ccccc12,-4.22 (inactive)
12,O=C(CN1C(=O)c2ccccc2C1=O)NCc1ccc(C(=O)O)cc1,-0.02 (inactive)
13,Cc1ccc(NC(=O)C2CC(=O)N(c3ccc4c(c3)OCCO4)C2)cc1S(=O)(=O)N1CCCCCC1 (configuration not stated),-1.45 (inactive)
14,CCN(C(=O)CSc1nnc(-c2ccc(OC(F)F)cc2)n1N)C1CCS(=O)(=O)C1 (configuration not stated),-0.14 (inactive)
15,Cc1ccc2nc(SCC(=O)N3CCN(c4ccccc4)CC3)nc(=O)n2c1,-0.18 (inactive)
16,O=C(OCC1OC(Oc2ccc(O)cc2)C(O)C(O)C1O)c1ccccc1 (configuration not stated),-0.52 (inactive)
17,COc1cc(C(O)c2nc3ccccc3n2C)cc(OC)c1OC (configuration not stated),-0.53 (inactive)
18,CC1CN(c2nc(Nc3ccccc3)nc(N)c2[N+](=O)[O-])CC(C)O1 (configuration not stated),-0.73 (inactive)
19,CC1CCCCC1NC(=O)c1cc(=O)[nH]c2ccccc12 (configuration not stated),-0.66 (inactive)
20,COc1cc(N)c(Cl)cc1C(=O)OCC(=O)c1ccc2c(c1)NC(=O)CO2,inactive
21,OC(COc1cccc2ccccc12)CN1CCN(c2ccccn2)CC1 (configuration not stated),inactive
22,Cc1cccc(N2CCN(C(c3ccccc3)c3nnnn3CC3CCCO3)CC2)c1C (configuration not stated),-1.18 (inactive)
